This is an account of results in PubChem BioAssay (EPA / NIEHS).

Active and inactive are the calls of the source. The calls were made as follows: active = hit-call score of the fitted dose curve at least 0.9, where 1 is the maximum; inactive = score below 0.9.

Read-out in this test: Collagen IV, COL4A1 (gene 1282)
The test is described as follows: BSK_MyoF_CollagenIV: BioMAP Diversity Plus: MyoF Assay for Collagen IV Biomarker Activity (AID 2284247). To be noted: primary human lung fibroblasts. The protocol: BSK_MyoF is a cell-based, multiplexed-readout assay that uses lung fibroblasts, […], with measurements taken at 24 hours after chemical dosing in a microplate: 96-well plate.BSK_MyoF_CollagenIV is an assay component measured in the BSK_MyoF assay. It measures Collagen IV antibody related to regulation of gene expression using ELISA technology.Data from the assay component BSK_MyoF_CollagenIV was analyzed at the endpoint, BSK_MyoF_CollagenIV, in the positive analysis fitting direction relative to DMSO as the negative control and baseline of activity. Using a type of binding reporter, gain or loss-of-signal activity can be used to understand protein changes. To generalize the intended target to other relatable targets, this assay endpoint is annotated to the 'cell adhesion molecules' intended target family, where the subfamily is 'collagen'.
The levels of cell surface (or secreted, indicated by the prefix "s") biomarker endpoints were measured by ELISA. Overt cytotoxicity to cells in confluent adherent cultures (all systems other than the BT system) was assessed by measuring total protein levels using sulforhodamine B (SRB) staining in parallel cultures at the time of biomarker measurements, indicated as SRB endpoints. For proliferation assays for adherent cell types, individual cell types are cultured at sub-confluence and relative cell numbers quantified by SRB staining at time points optimized for each system (48 h: 3C and CASM3C systems; 72 h: BT and HDF3CGF systems; 96 h: SAg system). SRB was performed by staining cells with 0.1% SRB after fixation with 10% TCA and reading wells at 560 nm.Viability and proliferation of PBMC (T cells) was quantified by Alamar Blue reduction for the SAg and BT systems. For PBMC viability (referred to as PBMC Cytotoxicity within the assay endpoint names), cells were plated (75,000/well in a 96-well plate) and then chemical samples added for 1 h before addition of activators, SEB and TSST-1 (20 ng/mL final concentration each). Cells were incubated for 90 h. Then, Alamar Blue (20 uL/well) (Invitrogen, Cat DAL1100) was added for 6 h, and the plates were read with a fluorescence microplate reader at 546/580 nm (excitation/emission). For PBMC proliferation, cells were plated and activated as above but incubated for only 16 h prior to addition of Alamar Blue. Plates were read after 6 h.
For `COc1ccc(OC)c(N=Nc2c(O)ccc3ccccc23)c1`, the outcome was inactive.

Take `CCN(CC)C(=O)N(CC)CC`: the outcome was inactive.

Take `C=C(C)[C@H]1CC=C(C)C(=O)C1`: the outcome was inactive.

For the compound `CC1(C)C2=CCCC(C)(C)[C@]23CC[C@H]1C3`, the result was inactive.

For the compound `CC(C=O)Cc1ccc(C(C)(C)C)cc1` (stereo not drawn), the result was inactive.

Take `CS(=O)(=O)c1ccc(C2=C(c3ccccc3)C(=O)OC2)cc1`: the outcome was inactive.

For orientation: AC50 means the midpoint of the concentration-response curve, whichever way the signal moves. As for `CCC(C)c1cc([N+](=O)[O-])cc([N+](=O)[O-])c1OC(=O)OC(C)C` (stereo not drawn), the AC50 was 20 µM (active).

As to `CN(C)C(=O)Nc1ccc(Oc2ccc(Cl)cc2)cc1`, the result was inactive.

On to `C=C(C)C(=O)OCCOCCOCCOCCOC(=O)C(=C)C`, for which the outcome was inactive.

As for `O=C1OC2(c3ccccc31)c1ccc(O)c(Br)c1Oc1c2ccc(O)c1Br`, the AC50 is 4.52 µM (active).

In the case of `C=C(C)C(=O)OCC(CC)(COC(=O)C(=C)C)COC(=O)C(=C)C`, the AC50 was 14.6 µM (active).

As to `CCCCCCCCCCCCCCCC(=O)OC/C=C(C)/C=C/C=C(C)/C=C/C1=C(C)CCCC1(C)C`, the result was inactive.

As to `CC(=O)C1(C)CC2=C(CCCC2(C)C)CC1C` (stereo not drawn), the AC50 was 11.9 µM (active).

Consider `O=C1c2ccccc2C(=O)c2c(O)ccc(O)c21`, for which the result was inactive.

`CCCCN(CCCC)C(=O)N(CCCC)CCCC`: the AC50 is 8.89 µM (active).

For the compound `c1ccc(Oc2ccccc2)cc1`, the outcome was inactive.

As for `C[C@@H]1CCN(C(=O)[C@H](CCCN=C(N)N)NS(=O)(=O)c2cccc3c2NC[C@H](C)C3)[C@@H](C(=O)O)C1`, the outcome was inactive.

In the case of `CSCCC=O`, the outcome was inactive.

Turning to `CN(C)C(=S)SC(=S)N(C)C`, the result was inactive.

For the compound `CC(=O)Nc1ccc(C(=O)CCl)cc1`, the AC50 was 16.9 µM (active).

Take `Oc1c(Cl)cc(Cl)c(Cl)c1Cc1c(O)c(Cl)cc(Cl)c1Cl`: the outcome was inactive.

Consider `c1ccc(CCc2ccccc2)cc1`, for which the AC50 is 31.5 µM (active).

As to `IC(I)I`, the outcome was inactive.

Consider `COc1cc(Cl)c(OC)cc1N`, for which the result was inactive.

For `CC(C)(N=C=O)c1cccc(C(C)(C)N=C=O)c1`, the result was inactive.

With `CCCCCC(C=O)=Cc1ccccc1`, the outcome was inactive.

For `C1=CC2C3C=CC(C3)C2C1` (stereo not drawn), the result was inactive.

`CCCCOC(=O)CCCCCCCC(=O)OCCCC`: the result was inactive.

For the compound `C=C(C)C(=O)OCCOCCOCCOC(=O)C(=C)C`, the result was inactive.

`CN(c1nccc(=O)[nH]1)C1CCN(c2nc3ccccc3n2Cc2ccc(F)cc2)CC1`: the outcome was inactive.

For `Cc1cc(CCC(=O)OCCOCCOCCOC(=O)CCc2cc(C)c(O)c(C(C)(C)C)c2)cc(C(C)(C)C)c1O`, the outcome was inactive.

Consider `CC=Cc1ccc(OCC)c(O)c1`, for which the result was inactive.

As to `O=C1OC[C@H](Cc2cccc(O)c2)[C@H]1Cc1cccc(O)c1`, the result was inactive.

Take `COc1ccc(CCN2CCC(Nc3nc4ccccc4n3Cc3ccc(F)cc3)CC2)cc1`: the result was inactive.

`CC(=O)c1c(C)c([N+](=O)[O-])c(C(C)(C)C)c([N+](=O)[O-])c1C`: the outcome was inactive.

Take `CC(C)(C)CC(C)(C)c1ccc(OCCOCC[N+](C)(C)Cc2ccccc2)cc1`: the AC50 is 8.51 µM (active).

In the case of `c1ccc2cc(Nc3ccc(Nc4ccc5ccccc5c4)cc3)ccc2c1`, the result was inactive.

On to `Clc1cc(Cl)c(-c2c(Cl)c(Cl)cc(Cl)c2Cl)cc1Cl`, for which the outcome was inactive.
